The text below walks through data of PubChem BioAssay (NCATS).

Molecules are shown by their SMILES. Inconclusive results are not listed. Unmarked numbers belong to inactive results. Active and inactive are the calls of the source. Calls follow the shape of the dose curve; as a rule, active = well fitted cell-killing curve with a large enough effect; inconclusive = small, poorly fitted or top-dose-only effect, or effect the other way; inactive = no such curve, though single readings can be large or run the other way.

The term viability denotes a read-out of living cells in per cent, often relative to untreated cells.
Potency is read from the fitted curve at half-maximal effect.

This experiment can be described thus: Quantitative highthroughput screen to assess conditional lethalithy of SEM cells grown in Human Plasma-Like Medium with dialyzed fetal bovine serum (HPLM+ds) (AID 1963882). Also: nearly all actives have a fitted effect of over 35% in size. Conditions: SEM B-ALL cells in HPLM+ds, CellTiter-Glo viability, 48 h; series mostly up to 45.8 µM; viability: at the top concentration. The text has this:
Assay Provider: Jason Cantor Ph.D.
Department of Biochemistry
University of Wisconsin-Madison, Madison, WI, USA
Chemical screening studies have identified drug sensitivities across hundreds of cancer cell lines but most putative therapeutics fail to translate. Discovery and development of drug candidates in models that more accurately reflect nutrient levels in human blood is a major challenge. Here we performed high-throughput screens in conventional versus Human Plasma-Like Medium (HPLM) to identify compounds that were "missed" when screening using the artificial culture condition. Sets of conditional anticancer compounds spanned phases of clinical development and included non-oncology drugs were assessed. […] We also traced conditional phenotypes for several chemotherapeutics to availability of HPLM-specific metabolites and confirmed others for compounds whose reported targets are encoded by nonessential genes. Our findings establish generalizable strategies for exploiting conditional lethality in HPLM to reveal therapeutic candidates and mechanisms of action in cancer cells.
Described herein are the results of each viability screens against three cell lines: NOMO1 (an acute myeloid leukemia cell line); P12-Ichikawa (a T-cell acute lymphoblastic leukemia); and SEM (a B-cell ALL). Each assay was screened using 3 different cell culture media: homemade human plasma-Like medium with 10% dialyzed fetal bovine serum (HPLM+ds); RPMI1640 with 10% untreated FBS and 5mM glucose (RPMI+s); and RPMI1640 with 10% dialyzed fetal bovine serum and 5 mM glucose (RPMI+ds).
PROTOCOL TABLE (as described by Inglese J, Shamu CE and Guy RK. 2007)
SEQUENCE No. (e.g., 1, 2, 3, etc.); […] (e.g., Cells, Incubation, Reagent, etc.); VALUE and DESCRIPTION.
1; Cells; 5 uL; white, solid bottom 1536-well Greiner assay plate.
2; Compounds; 23 nL; Kalypsis pin tool (Wako USA) equipped with a 1536-well pin head to transfer to the assay plates.
3; Incubation; 48 hours; 37C incubation.
4; Reagent; 3 uL; CellTiter Glo (Promega).
5; Incubation; 5 min, room temperature
6; Detection; Luminescence, Viewlux PerkinElmer.
NOTES (numbers refer to Sequence numbers above)
1. Briefly, 5 ul of cell reagent was dispensed using a Multidrop Combi Dispenser. The NOMO1 and SEM cells were plated at 500 cells/well and the P12-Ichikawa line at 1000 cells/well.
2. After seeding the cells, 23 nL of MIPE 4.1 library compounds (in DMSO) were added to each plate using a Kalypsys 1536 Pintool dispenser. Bortezomib at final concentration of […] and DMSO were added to each plate as positive and negative controls respectively. For each screen, MIPE 4.1 compounds were added over an eleven-point concentration range […] in 3-fold dilutions.
3. Each plate was covered with a stainless steel gasketed lid to prevent evaporation and incubated for 48 hour at 37C, 95% relative humidity, and 5% CO2.
4-5. Three microliter CellTilter-GloTM luminescent substrate mix (Promega) reagent was added to the assay plate and incubated at room temperature for 5 min.
6. The luminescence signal was measured using a ViewLux (PerkinElmer) multiplate reader with a 2 second exposure time per plate. Data for each compound were normalized as percent viability such that measurements for DMSO and the empty well controls in each plate were defined as 100% and 0%, respectively.
Turning to `COc1cc(C)c(Sc2cnc(NC(=O)c3ccc(CNC(C)C(C)C)cc3)s2)cc1C(=O)N1CCN(C(C)=O)CC1` (stereo not given), the Potency is 7.43 µM (active).
On to `COc1ccc(Cc2ccc(NC(N)=O)cc2)cc1-c1cccc(Cl)c1`, for which the “viability” value is 89.7%.
With `c1ccc2c(CCNc3ccc(Nc4ccncc4)cc3)c[nH]c2c1`, the Potency is 0.935 µM (active).
On to `O=C(O)C=Cc1ccc(Cn2ccnc2)cc1`, for which the “viability” value is 112%.
On to `CN(C)c1ccc(C(=C2C=CC(=[N+](C)C)C=C2)c2ccc(N(C)C)cc2)cc1`, for which the Potency was 0.118 µM (active).
On the same count and under the same terms, the result for `CN(C)CC=CC(=O)Nc1cc2c(Nc3ccc(F)c(Cl)c3)ncnc2cc1O[C@H]1CCOC1` reads 1.05 µM (active).
Regarding `O=C(Nc1cc(Cl)cc2c1[nH]c1cnccc12)c1cccnc1`, the “viability” value is 108%.
Take `CCCNS(=O)(=O)Nc1ncnc(OCCOc2ncc(Br)cn2)c1-c1ccc(Br)cc1`: the “viability” value is 85.6%.
Turning to `O=C(CCCCCCC(=O)Nc1ccccc1)NO`, the Potency is 3.72 µM (active).
On to `OC[C@H]1O[C@@H](OCCc2ccc(O)cc2)[C@H](O)[C@@H](O)[C@H]1O`, for which the “viability” value is 108%.
As to `CCC(=C(CC)c1ccc(O)cc1)c1ccc(O)cc1`, the “viability” value is 96.2%.
For `COc1cc2nccc(Oc3ccc(NC(=O)Nc4ccc(F)cc4F)c(F)c3)c2cc1OC`, the Potency was 0.0105 µM (active).
In the case of `CC1CNc2c(cccc2S(=O)(=O)N[C@@H](CCCN=C(N)N)C(=O)N2CC[C@@H](C)C[C@@H]2C(=O)O)C1` (stereo not given in full), the “viability” value is 87.3%.
Same read-out and setting: next, `Cc1cc(=O)oc2cc(O)ccc12`: 105%; `C=C1C[C@@]2(O)O[C@@]3(C[C@H]2C(C)C)[C@H](C)CC[C@H]13`: 85.3%.
Consider `CC(C)NC[C@@H](C(=O)N1CCN(c2ncnc3c2[C@H](C)C[C@H]3O)CC1)c1ccc(Cl)cc1`, for which the Potency was 0.296 µM (active).
As to `CNC(=O)c1ccc(-c2cnc3ncc(Cc4ccc5ncccc5c4)n3n2)cc1F`, the “viability” value is 101%.
Consider `Nc1nc(Nc2ccc(S(N)(=O)=O)cc2)nn1C(=O)c1c(F)cccc1F`, for which the Potency was 8.33 µM (active).
Turning to `C[C@H](NC(=O)[C@@H](O)c1cc(F)cc(F)c1)C(=O)N[C@@H]1C(=O)N(C)c2ccccc2-c2ccccc21`, the “viability” value was 93.7%.
`CC(C)N(CC[C@H](c1ccccc1)c1cc(CO)ccc1O)C(C)C`: the “viability” value was 85.8%.
On to `COc1ccc(CCC(=O)Nc2nc3ccc(Cl)cc3s2)cc1OC`, for which the “viability” value is 105%.
In the case of `O=C1CCC[C@@H]2[C@H]3CCC[N+]4([O-])CCC[C@@H](CN12)[C@@H]34` (stereo not given in full), the Potency is 6.62 µM (active).
The same measure, in the same setting: next, `Cc1ccc(C(N)=O)cc1Nc1nccc(-c2cn(C(C)C)c3cnccc23)n1`: 3.32 µM (active).
Regarding `CCCCc1ccc(NS(=O)(=O)c2ccc(C)c(C(=O)N3CCN(c4cccc(C)c4C)CC3)c2)cc1`, the “viability” value is 99.4%.
Take `CC(C)CC(=O)Nc1n[nH]c2c1CN(C(=O)C1CCN(C)CC1)C2(C)C`: the Potency was 2.64 µM (active).
On the same count and under the same terms, next, `CC(C)C[C@H](NC(=O)[C@@H](NC(=O)c1cccc(-c2ccccc2)n1)[C@@H](C)O)B(O)O`: 0.0148 µM (active); `CO[C@H]1/C=C\O[C@@]2(C)Oc3c(C)c(O)c4c(O)c(c5c(nc6cc(C)ccn65)c4c3C2=O)NC(=O)C(C)=CC=C[C@H](C)[C@H](O)[C@@H](C)[C@@H](O)[C@@H](C)[C@H](OC(C)=O)[C@H]1C`: 18.7 µM (active).
With `CC(C)(C)[C@H](NC(=O)c1ccc(N)c(Cl)c1)C(=O)N1CCC[C@@H]1C(=O)N[C@H](C#N)CC(=O)O`, the viability was 112% [at 3.51 µM].
As to `Cn1cc(C2=C(c3c4n(c5ccccc35)CCC(CN)C4)C(=O)NC2=O)c2ccccc21` (stereo not given), the Potency is 10.5 µM (active).
Turning to `FC(F)(F)c1ccc(Nc2nc3ccc(Oc4ccnc(-c5ncc(C(F)(F)F)[nH]5)c4)cc3[nH]2)cc1`, the Potency was 18.7 µM (active).
With `Cc1ccc(O)c(C(CCN(C(C)C)C(C)C)c2ccccc2)c1` (stereo not given), the “viability” value was 93.8%.
On to `CN1CCCN(C(=O)c2cccc(-c3ccc(C=C4C(=O)Nc5ccc(Cl)cc54)o3)c2)CC1`, for which the Potency is 5.9 µM (active).
The same measure, in the same setting: the result for `Nc1cc(C(F)(F)F)c(-c2cc(N3CCOCC3)nc(N3CCOCC3)n2)cn1` reads 0.935 µM (active).
`O=c1c(-c2ccc(O)cc2)coc2cc(OC3O[C@H](CO)[C@H](O)[C@H](O)[C@H]3O)cc(O)c12` (stereo not given in full): the “viability” value was 89.9%.
As for `Cc1cn2cc(C(=O)N(C)CCO)cc(N[C@@H]3CCOc4cccc(C)c43)c2n1`, the “viability” value was 92%.
As to `COc1ccc2cc1Oc1ccc(cc1)C[C@H]1c3cc(c(OC)cc3CCN1C)Oc1c(OC)c(OC)cc3c1[C@H](C2)N(C)CC3`, the “viability” value is 97.7%.
As for `COc1cc2ncnc(Nc3ccc(F)c(Cl)c3)c2cc1OCCCN1CCOCC1`, the Potency was 38.2 µM (active).
As for `Nc1ncnc2ccccc12`, the “viability” value was 110%.
Still for that read-out and setting: the result for `C[N+]1(C)[C@@H]2CC(OC(=O)[C@H](CO)c3ccccc3)C[C@H]1[C@H]1O[C@@H]12` (stereo not given in full) reads 92.3%.
On the same count and under the same terms, the result for `Nc1[nH]c(=O)ncc1F` reads 88.1%.
